Six compounds from PubChem BioAssay can be followed below.

Assay [1] relates to Plasmodium falciparum Sir2 (PF13_0152, Sir2A). The experiment in a line: Plasmodium falciparum Sir2A binding compounds – biochemical, small-molecule microarray, 635 nm fluorescence, primary screen (AID 1098).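 Also: score merges spot fluorescence intensity with its signal-to-noise ratio.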 Particulars: fluorescence 635 nm, higher = more signal.
A short description of assay [2]: probe aDKK1 binding to arrayed compounds – biochemical, biotinylated probe, 635/667 nm fluorescence, primary screen (AID 1099).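 Also: score merges 667nm spot fluorescence with signal to noise across triplicate slides.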 Particulars: small-molecule microarray, higher = more signal.
Assay [3] in a line: probe aCHRDL2 binding to arrayed compounds – biochemical, biotinylated probe, 635/667 nm fluorescence, primary screen (AID 1100). Particulars: small-molecule microarray, higher = more signal.
The nature of assay [4]: change in splice reporter luminescence, either direction, cell-based, HEK293, spliceosome inhibition project, primary screen (AID 1101).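 Also: HEK293 cells carrying a splicing-competent luciferase reporter gene; test concentration not given here.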 Particulars: HEK293 splicing luciferase reporter, 24 h, higher = more signal, called active from +8 up or from −8 down. On the technique in general: A reporter such as luciferase makes a cellular process visible.
Assay [5] has as its target Fibroblast growth factor 10 (Homo sapiens) (UniProt O15520). The experiment in a line: compounds binding fibroblast growth factor 10 – biochemical, small-molecule microarray, 635 nm fluorescence, primary screen (AID 1102). Particulars: FGF10 binding, fluorescence 635 nm, higher = more signal.
For assay [6], the system named is glycogen synthase kinase-3 (GSK3A per assay name; protocol says GSK3B). The experiment in a line: compounds binding glycogen synthase kinase-3 – biochemical, small-molecule microarray, 635 nm fluorescence, GSK3A, primary screen (AID 1103). Also: the record names both GSK3A and GSK3B. Particulars: fluorescence 635 nm, higher = more signal.
The target of assay [7] is Epidermal growth factor receptor (Homo sapiens) (UniProt P00533). The experiment in a line: compounds binding epidermal growth factor receptor – biochemical, small-molecule microarray, 635 nm fluorescence, primary screen (AID 1104).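 Also: score merges 667 nm emission intensity with spot signal to noise over triplicate slides.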 Particulars: EGFR binding, higher = more signal.
Chain of Epidermal growth factor receptor (Homo sapiens) (P00533 whole entry, looked up): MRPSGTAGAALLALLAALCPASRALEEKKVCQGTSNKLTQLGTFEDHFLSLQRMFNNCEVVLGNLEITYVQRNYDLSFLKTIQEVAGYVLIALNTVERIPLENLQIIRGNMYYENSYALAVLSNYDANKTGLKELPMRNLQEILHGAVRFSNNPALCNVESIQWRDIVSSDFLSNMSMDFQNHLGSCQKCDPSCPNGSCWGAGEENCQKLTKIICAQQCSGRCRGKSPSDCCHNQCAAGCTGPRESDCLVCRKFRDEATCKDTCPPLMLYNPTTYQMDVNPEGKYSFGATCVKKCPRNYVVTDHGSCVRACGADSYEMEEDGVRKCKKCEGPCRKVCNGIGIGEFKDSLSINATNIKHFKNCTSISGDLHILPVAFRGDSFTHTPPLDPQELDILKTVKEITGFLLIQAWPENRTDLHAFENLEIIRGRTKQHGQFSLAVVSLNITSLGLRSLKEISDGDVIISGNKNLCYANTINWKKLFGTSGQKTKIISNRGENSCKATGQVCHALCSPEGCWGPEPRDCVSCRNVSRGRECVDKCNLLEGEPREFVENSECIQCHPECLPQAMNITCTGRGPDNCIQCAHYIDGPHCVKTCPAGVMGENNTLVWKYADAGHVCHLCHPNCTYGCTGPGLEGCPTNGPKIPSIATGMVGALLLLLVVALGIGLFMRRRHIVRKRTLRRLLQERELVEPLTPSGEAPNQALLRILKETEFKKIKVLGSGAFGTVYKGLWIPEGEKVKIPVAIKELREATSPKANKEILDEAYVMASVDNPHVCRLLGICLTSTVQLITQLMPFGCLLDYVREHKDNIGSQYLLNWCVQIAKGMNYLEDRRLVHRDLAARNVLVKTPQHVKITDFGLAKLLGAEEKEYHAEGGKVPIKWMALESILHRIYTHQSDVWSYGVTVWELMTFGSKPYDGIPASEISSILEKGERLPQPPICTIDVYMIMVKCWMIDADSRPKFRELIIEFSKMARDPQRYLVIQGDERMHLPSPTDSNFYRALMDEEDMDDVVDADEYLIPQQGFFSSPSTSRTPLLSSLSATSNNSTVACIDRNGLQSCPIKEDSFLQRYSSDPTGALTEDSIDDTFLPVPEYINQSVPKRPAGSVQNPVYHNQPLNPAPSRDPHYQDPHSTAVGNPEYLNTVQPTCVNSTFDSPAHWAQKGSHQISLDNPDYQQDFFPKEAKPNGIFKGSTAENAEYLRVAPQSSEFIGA
For assay [8], the target named is Follistatin-related protein 3 (Homo sapiens) (UniProt O95633). The experiment in a line: compounds binding follistatin-related protein 3 – biochemical, small-molecule microarray, 635 nm fluorescence, primary screen (AID 1105).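 Also: score merges emission near 667 nm and signal to noise per printed spot across three slides.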 Particulars: FSTL3 binding, higher = more signal.
Chain of Follistatin-related protein 3 (Homo sapiens) (O95633 whole entry, looked up): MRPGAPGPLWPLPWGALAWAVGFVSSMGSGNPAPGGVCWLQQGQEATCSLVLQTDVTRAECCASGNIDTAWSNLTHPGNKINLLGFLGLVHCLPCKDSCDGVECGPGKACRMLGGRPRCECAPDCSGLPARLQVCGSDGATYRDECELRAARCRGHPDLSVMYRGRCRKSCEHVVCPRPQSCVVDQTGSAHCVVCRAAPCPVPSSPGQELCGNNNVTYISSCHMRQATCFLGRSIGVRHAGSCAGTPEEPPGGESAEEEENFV
Assay [9] addresses Dickkopf-related protein 1 (Homo sapiens) (UniProt O94907). The experiment in a line: small molecules binding DKK1 protein – biochemical, small-molecule microarray, 635 nm fluorescence scan, primary screen (AID 1106).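 Also: score merges emission near 667 nm with signal to noise over three replicate slides.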 Particulars: higher = more signal.
Assay [10] relates to Inhibin beta A chain (activin A). Nature of the assay: small molecules binding activin A – biochemical, small-molecule microarray, 635 nm fluorescence scan, primary screen (AID 1107).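 Also: mouse activin A protein probed at 4.33 µg/mL on printed slides; score merges bound-protein fluorescence near 667 nm with spot signal-to-noise.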 Particulars: INHBA, higher = more signal.
The test system of assay [11] is Human papillomavirus type 1a protein E7 (residues 44-93). Nature of the assay: small molecules binding HPV E7 44-93 – biochemical, small-molecule microarray, residues 44-93, 635 nm fluorescence, primary screen (AID 1108).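 Also: E7 fragment applied at 1 µg/mL in TBST for 1 h at 4 C; score combines spot fluorescence with its signal to noise ratio.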 Particulars: fluorescence 635 nm, higher = more signal.
Assay [12] can be described thus: hepatitis C replication reporter changes, two-sided – Huh7 cells, luciferase reporter, HCV replication inhibitor project, primary screen (AID 1109).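 Also: huh7 hepatoma cells harbouring a luciferase neomycin HCV replicon reporter; luciferase luminescence as measure of HCV replicon replication; test concentration not given here.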 Particulars: Huh7 HCV replicon luciferase reporter, 48 h; higher = more signal.
The target of assay [13] is Left-right determination factor 2 (Homo sapiens) (UniProt O00292). Nature of the assay: small molecules binding LEFTY2 protein – biochemical, small-molecule microarray, 635 nm fluorescence scan, primary screen (AID 1110). Particulars: higher = more signal.
Chain of Left-right determination factor 2 (Homo sapiens) (O00292 whole entry, looked up): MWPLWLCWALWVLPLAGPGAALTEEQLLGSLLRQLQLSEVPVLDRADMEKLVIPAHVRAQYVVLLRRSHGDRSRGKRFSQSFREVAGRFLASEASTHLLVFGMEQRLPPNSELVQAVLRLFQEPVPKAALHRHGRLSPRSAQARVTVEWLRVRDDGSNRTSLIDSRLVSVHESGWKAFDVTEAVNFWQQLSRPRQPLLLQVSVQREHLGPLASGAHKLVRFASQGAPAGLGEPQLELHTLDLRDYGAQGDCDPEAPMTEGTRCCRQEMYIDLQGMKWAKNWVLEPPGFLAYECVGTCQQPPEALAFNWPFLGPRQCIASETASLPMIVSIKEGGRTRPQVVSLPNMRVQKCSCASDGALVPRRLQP
In assay [14] the target is Calmodulin-1 (Homo sapiens) (UniProt P0DP23). Nature of the assay: small molecules binding calmodulin-1 with EGTA – biochemical, small-molecule microarray, Cy5-labelled CALM1, profiling panel (AID 1111).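 Also: labelled calmodulin applied in Tris saline Tween buffer holding calcium plus EGTA and DTT.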 Particulars: Cy5-CALM1 binding fluorescence, higher = more signal.
For assay [15] the target is unchanged. Nature of the assay: small molecules binding Ca-loaded calmodulin-1 – biochemical, small-molecule microarray, Cy5-labelled CALM1, plus calcium, artefact control for SMM control-protein annotation, profiling panel (AID 1112).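 Also: score merges spot fluorescence with signal to noise from triplicate slides.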 Particulars: Cy5-CALM1 binding fluorescence, higher = more signal.
Assay [16] is described as follows: probe aWnt5a binding to arrayed compounds – biochemical, biotinylated probe, 635/667 nm fluorescence, primary screen (AID 1113).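 Also: score merges 667 nm fluorescence intensity with signal-to-noise per printed feature.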 Particulars: small-molecule microarray, higher = more signal.
Assay [17] in a line: probe aShh binding to arrayed compounds – biochemical, biotinylated probe, 635/667 nm fluorescence, primary screen (AID 1114).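 Also: probe is biotin-labelled aShh protein from a stem cell growth factor screen; measures binding of labelled protein to compounds printed on the slide; score merges feature fluorescence at 667 nm with signal-to-noise.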 Particulars: small-molecule microarray, higher = more signal.
The nature of assay [18]: probe aNog binding to arrayed compounds – biochemical, biotinylated probe, 635/667 nm fluorescence, primary screen (AID 1115).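 Also: probe is biotinylated aNog protein used at 0.15 µg/mL for 1 h at 4 C; z-score combines 667 nm fluorescence of each spot with its signal to noise.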 Particulars: small-molecule microarray, higher = more signal.
Assay [19] concerns the target Torsin-1A-interacting protein 1 (Homo sapiens) (UniProt Q5JTV8). The experiment in a line: compound microarray binding of lysate hLAP1 – cell lysate, small-molecule microarray, COS7 lysate, 635/667 nm fluorescence, primary screen (AID 1116). Particulars: 635 nm fluorescence, higher = more signal.
For assay [20], the target named is Alpha-bungarotoxin (Bungarus multicinctus) (UniProt P60615). The experiment in a line: compounds binding labelled alpha-BTX control protein – biochemical, small-molecule microarray, Alexa647 label, 635/667 nm fluorescence, artefact control for SMM control protein annotation, profiling panel (AID 1117). Particulars: alpha-BTX-A647 binding fluorescence, higher = more signal.
Chain of Alpha-bungarotoxin (Bungarus multicinctus) (P60615 whole entry, looked up): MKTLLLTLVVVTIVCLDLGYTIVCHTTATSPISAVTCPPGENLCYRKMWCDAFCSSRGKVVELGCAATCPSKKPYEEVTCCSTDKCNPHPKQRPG

SMILES strings stand for the structures. The source made the active and inactive calls.

Chain of Torsin-1A-interacting protein 1 (Homo sapiens) (Q5JTV8 whole entry, looked up): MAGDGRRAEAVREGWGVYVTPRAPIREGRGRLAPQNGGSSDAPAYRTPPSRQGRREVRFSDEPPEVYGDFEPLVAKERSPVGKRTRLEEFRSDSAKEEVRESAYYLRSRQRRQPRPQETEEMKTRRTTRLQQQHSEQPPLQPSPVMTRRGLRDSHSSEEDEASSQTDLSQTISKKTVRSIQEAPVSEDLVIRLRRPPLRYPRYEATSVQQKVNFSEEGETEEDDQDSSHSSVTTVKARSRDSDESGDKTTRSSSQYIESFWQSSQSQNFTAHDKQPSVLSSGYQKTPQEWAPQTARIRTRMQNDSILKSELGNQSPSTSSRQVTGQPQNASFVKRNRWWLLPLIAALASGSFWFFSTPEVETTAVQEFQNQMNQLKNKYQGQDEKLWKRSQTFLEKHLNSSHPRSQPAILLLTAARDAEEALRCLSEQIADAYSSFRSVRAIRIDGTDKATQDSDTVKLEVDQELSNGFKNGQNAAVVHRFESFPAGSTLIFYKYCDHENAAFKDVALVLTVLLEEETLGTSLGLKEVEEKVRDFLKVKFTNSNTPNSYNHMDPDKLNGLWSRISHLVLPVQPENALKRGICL
Chain of Fibroblast growth factor 10 (Homo sapiens) (O15520 whole entry, looked up): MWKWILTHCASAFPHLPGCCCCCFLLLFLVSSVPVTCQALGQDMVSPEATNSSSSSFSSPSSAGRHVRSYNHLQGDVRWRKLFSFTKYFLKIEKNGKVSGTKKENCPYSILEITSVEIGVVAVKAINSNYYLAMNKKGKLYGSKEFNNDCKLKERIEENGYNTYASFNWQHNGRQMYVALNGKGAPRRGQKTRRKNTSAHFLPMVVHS
Chain of Dickkopf-related protein 1 (Homo sapiens) (O94907 whole entry, looked up): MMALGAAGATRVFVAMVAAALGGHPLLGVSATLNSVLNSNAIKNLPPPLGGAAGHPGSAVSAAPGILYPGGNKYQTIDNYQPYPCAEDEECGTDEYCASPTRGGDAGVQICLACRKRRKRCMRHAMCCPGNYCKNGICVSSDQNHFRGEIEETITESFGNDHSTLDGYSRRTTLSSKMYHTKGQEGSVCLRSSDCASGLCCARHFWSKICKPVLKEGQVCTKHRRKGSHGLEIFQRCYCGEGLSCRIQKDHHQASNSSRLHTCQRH

On to `COc1ccc([Si](C)(C)[C@H]2[C@H](CC(=O)N3CCC[C@H]3CO)O[C@@]3(C(=O)N(Cc4cccc(N5C(=O)COc6ccccc65)c4)c4ccccc43)[C@@H]2C)cc1`, for which the composite z-score was 1.21 in assay [1]; -0.248 in assay [2]; -0.364 in [3]; 0.369 in assay [5]; 0.803 in [6]; 0.771 in assay [7]. For the same compound, the composite z-score in assay [8] was 0.959; in assay [9], 0.519; in [10], 0.572; in [11] it was 1.08; in assay [13], 0.805; in assay [14], 1.36. Moreover, the composite z-score in [15] is 0.487; in [16], 0.0556; in assay [17], -0.17; in assay [18] it was 0.274; in assay [19] it was 1.16; in [20] it was -0.654. For the same compound, the z-score was -0.867 (inactive) in assay [4] and -2.51 in assay [12].
For the compound `COC(=O)[C@]1(CO)N=C(c2ccc(OCCCO)cc2)O[C@@H]1c1ccccc1N=[N+]=[N-]`, the composite z-score in [1] stood at 0.428; in [2], 0.341; in [3] it was 0.194; in [5], 1.36; in assay [6] it was 0.521; in [7] it was 0.384. The composite z-score in assay [8] was 0.393; in [9], 0.356; in assay [10], 0.653; in assay [11] it was 0.812; in assay [13], 0.274; in assay [14] it was -0.323. In addition, the composite z-score is -0.629 in assay [15]; 0.0189 in assay [16]; -0.226 in assay [17]; -0.215 in assay [18]; 1.6 in assay [19]; -0.0978 in assay [20]. In addition, the z-score in assay [4] was -0.121 (inactive); in [12] it was 0.411.
In the case of `CS(=O)(=O)CCOC(=O)C1=CC(CCCO)=CC(c2cccs2)N(Cc2cccc(OC(F)(F)F)c2)C=C1C(=O)OCCS(C)(=O)=O` (stereo not given), the composite z-score in assay [1] was 0.811; in assay [2], 0.674; in assay [3] it was 0.742; in [5] it was 0.739; in assay [6], 0.873; in assay [7], -0.37. In addition, the composite z-score in assay [8] is 0.14; in assay [9], -0.06; in [10] it was 0.915; in assay [11], 0.729; in assay [13], -0.224; in assay [14], 2.31. The composite z-score was 1.36 in assay [15]; 0.055 in assay [16]; 0.261 in assay [17]; -0.0554 in assay [18]; 1.88 in [19]; 1.6 in assay [20]. Besides, the z-score in assay [4] was 0.538 (inactive); in assay [12], -2.77.
For `CCN(CC)c1ccc(N2CC=CC34O[C@@H]5/C=C\CCC(C)OC(=O)C5[C@H]3C(=O)N(CCCO)[C@@H]4C2=O)cc1` (stereo not given in full), the composite z-score is 1.44 in [1]; -0.137 in assay [2]; 0.325 in assay [3]; -0.221 in assay [5]; -0.615 in [6]; -1.02 in [7]. Besides, the composite z-score in assay [8] was -0.777; in assay [9], -0.492; in assay [10], 1.01; in assay [11] it was -0.0672; in assay [13], -0.434; in [14] it was -0.671. Besides, the composite z-score in assay [15] is -0.431; in assay [16], -0.128; in assay [17] it was 0.0469; in assay [18] it was -0.216; in assay [19] it was 0.581; in assay [20], -0.625. The z-score was 0.122 (inactive) in assay [4] and -0.527 in assay [12].
For `CN1C(=O)C2C=CC(C(O)c3ccc(Br)cc3)N(N(c3ccccc3)c3ccccc3)C2C1=O` (stereo not given), the composite z-score in assay [1] was 0.259; in assay [2], 0.359; in [3], 1.04; in assay [5], -0.14; in assay [6], -0.0403; in [7], -0.211. The composite z-score in assay [8] was 0.0397; in assay [9], -0.626; in assay [10], 1.26; in [11], 0.962; in assay [13], -0.0937; in [14], 1.16. Further, the composite z-score in assay [15] was determined as 0.428; in [16], 0.0873; in [17], 0.0639; in [18], 0.654; in [19], 0.513; in assay [20], 1.12. Moreover, the z-score is 0.605 (inactive) in assay [4] and -1.01 in assay [12].
In the case of `COCCOC(=O)N1C(=O)[C@@]2(c3ccccc31)[C@H](C(N)=O)[C@H]1C(=O)O[C@H](c3ccccc3)[C@H](c3ccccc3)N1[C@@H]2c1ccccc1OCCO`, the composite z-score is 1.31 in assay [1]; 0.756 in assay [2]; 0.799 in assay [3]; 1.23 in [5]; 0.98 in [6]; 0.483 in assay [7]. In addition, the composite z-score in assay [8] worked out at 0.584; in assay [9], 0.516; in assay [10], 0.617; in assay [11], 1.32; in assay [13] it was 0.565; in [14], 2.3. The composite z-score in [15] is 0.668; in assay [16], -0.0118; in assay [17] it was -0.0035; in assay [18] it was 0.162; in assay [19], 4.3; in assay [20], 2.62. Moreover, the z-score in [4] is -0.0592 (inactive); in assay [12], -2.2.
